Mcl1 Bid PPI: disrupts binding of human Mcl-1 to Bid peptide | TR-FRET Mcl-1/Bid-Dy647 peptide binding, 1536-well | inhibition, % at 21.7 µM | 0.97% of 220,000 active;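 active = compounds that cut the binding signal by more than half at the single screening dose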;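 also: His-tagged Mcl-1 with europium anti-His antibody binding Bid BH3 peptide; 0% = Mcl-1 plus peptide wells and 100% = peptide-only wells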
Target sequence (Q07820 whole entry, looked up): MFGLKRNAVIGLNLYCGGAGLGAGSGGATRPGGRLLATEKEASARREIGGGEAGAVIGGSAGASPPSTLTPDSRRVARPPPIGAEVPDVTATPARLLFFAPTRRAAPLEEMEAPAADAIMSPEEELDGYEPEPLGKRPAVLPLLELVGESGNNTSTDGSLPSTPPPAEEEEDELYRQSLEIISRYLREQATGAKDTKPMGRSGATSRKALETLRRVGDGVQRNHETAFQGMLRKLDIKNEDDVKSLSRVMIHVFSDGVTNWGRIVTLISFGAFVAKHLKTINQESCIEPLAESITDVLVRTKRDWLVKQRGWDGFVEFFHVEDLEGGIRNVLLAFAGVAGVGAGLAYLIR
MCL1-BIM inh: inhibitors of human MCL1 binding to BIM-BH3 peptide; AID 2057; inhibition, % at 10.9 µM; GST-MCL1 / FITC-Bim-BH3 fluorescence polarization; 0.68% of 320,000 active; Q07820;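 active = inhibition above the mean inhibition of all tested compounds plus 3 SD, set per campaign, cut at about 40% in these data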;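 also: 0% = DMSO wells and 100% = unlabeled Bim-BH3 peptide control; higher means more loss of mP so more displacement of Bim peptide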
Mcl1 Noxa PPI: disrupts binding of human Mcl-1 to Noxa peptide; Q07820; TR-FRET Mcl-1/Noxa peptide binding, 2 h; inhibition, % at 21.7 µM; 1.5% of 220,000 active; AID 1022;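 active = compounds that cut the protein-peptide binding signal by more than 50% relative to plate controls in a single-dose test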;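 also: His-tagged Mcl-1 with rhodamine Noxa BH3 peptide and terbium anti-His antibody; 0% = Mcl-1 plus Noxa peptide wells and 100% = peptide-only wells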
14-3-3 Bad PPI: disrupts binding of bovine 14-3-3 zeta to phospho-Bad peptide; TR-FRET 14-3-3zeta/Dy647-pBad peptide displacement, 1 h; P63103; 0.71% of 220,000 active; inhibition, % at 21.7 µM;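 active = inhibition above about 70%, limit read from the data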;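 also: 0% = full 14-3-3 plus peptide FRET controls and 100% = background without 14-3-3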
Target sequence (P63103 whole entry, looked up): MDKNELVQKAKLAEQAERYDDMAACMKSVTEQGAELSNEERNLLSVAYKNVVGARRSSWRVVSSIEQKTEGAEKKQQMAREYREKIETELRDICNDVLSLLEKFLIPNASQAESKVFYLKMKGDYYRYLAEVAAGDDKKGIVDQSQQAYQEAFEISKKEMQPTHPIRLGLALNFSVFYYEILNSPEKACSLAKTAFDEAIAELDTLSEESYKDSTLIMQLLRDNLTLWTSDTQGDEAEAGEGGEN
Bim-Mcl-1: human Bim-Mcl-1 interaction inhibition. Q07820. Bead-based flow cytometry, Bim peptide-Mcl-1 binding. inhibition, % at 10 µM. 0.1% of 190,000 active; in the data active = inhibition above about 40%;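 also: 0% = no compound tracer wells and 100% = peptide blocker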
eIF4E-4G inh: inhibitors of eIF4E and eIF4G interaction in translation initiation | P63073+Q04637 | TR-FRET eIF4E-eIF4GI(517-606) binding, 2 h | inhibition, % at 21.7 µM | 0.37% of 220,000 active | AID 782;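 active = inhibition above about 30%, limit read from the data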;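 also: 0% = full FRET control wells and 100% = background wells lacking eIF4GI fragment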
Active calls of the source: *; [ ] = another dose, or the depositor's remark. Hits are enriched below; roughly 2.6% of the tested compounds scored in any of these assays.

`COc1ccc(C2(NC(C)=O)CCN(C(=O)c3ccco3)CC2)cc1` gave Mcl1 Bid PPI -8, MCL1-BIM inh 6, Mcl1 Noxa PPI 2, 14-3-3 Bad PPI -3, Bim-Mcl-1 40* and eIF4E-4G inh -4.
For O=C(Nc1cccc(Cl)c1)c1cc(N=Nc2ccc([N+](=O)[O-])cc2Cl)ccc1O the results were Mcl1 Bid PPI 100*, MCL1-BIM inh 6, Mcl1 Noxa PPI 109*, 14-3-3 Bad PPI 16 and eIF4E-4G inh 33*.
`CC(C)CNC(=O)CSc1ccc(S(=O)(=O)N2CCN(C)CC2)cn1` gave MCL1-BIM inh 2.
Screening CC1CCc2c(nc3sc4c(c3c2N)CCCC4)C1 (configuration not stated) returned Mcl1 Bid PPI -6, MCL1-BIM inh 7, Mcl1 Noxa PPI 54*, 14-3-3 Bad PPI -16, Bim-Mcl-1 -3 and eIF4E-4G inh 3.
CCC(C)OC(=O)C1=C(C)NC2=C(C(=O)C(C(=O)OC)C(C)C2)C1c1ccc(N(C)C)cc1 (configuration not stated) was read as Mcl1 Bid PPI -34, MCL1-BIM inh 2, Mcl1 Noxa PPI 60*, 14-3-3 Bad PPI -9, Bim-Mcl-1 0 and eIF4E-4G inh -3.
Screening O=C(Nc1ccc2c(c1)C(=O)NC2=O)c1ccc(Cl)s1 returned Mcl1 Bid PPI -3, MCL1-BIM inh -1, Mcl1 Noxa PPI 8, 14-3-3 Bad PPI 28, Bim-Mcl-1 -2 and eIF4E-4G inh 9.
For COCC(=O)Nc1ccc([N+](=O)[O-])cc1OC the results were Mcl1 Bid PPI 11, MCL1-BIM inh 14, Mcl1 Noxa PPI 6, 14-3-3 Bad PPI 8, Bim-Mcl-1 -4 and eIF4E-4G inh 13.
`CCOC(=O)c1c(C)oc2c1c(C(c1cccnc1)N1CCOCC1)c(O)c1ccccc12` (configuration not stated) gave Mcl1 Bid PPI 69*, MCL1-BIM inh 10, Mcl1 Noxa PPI 101*, 14-3-3 Bad PPI 17, Bim-Mcl-1 -5 and eIF4E-4G inh 8.
For Cc1onc(-c2c(Cl)cccc2Cl)c1C(=O)Nc1ccc(N2CCOCC2)cc1 the results were Mcl1 Bid PPI -23, MCL1-BIM inh -8, Mcl1 Noxa PPI 0, 14-3-3 Bad PPI -1 and eIF4E-4G inh -8.
COc1ccc(/C=N/Nc2nc(-c3ccc(C)cc3)c(NC(C)=O)s2)cc1OC was read as Mcl1 Bid PPI -33, MCL1-BIM inh -6, Mcl1 Noxa PPI 57*, 14-3-3 Bad PPI -11 and eIF4E-4G inh 2.
Screening N#Cc1c2ccc(OCC(=O)NCc3ccco3)cc2n2ccccc12 returned MCL1-BIM inh 7.
`COc1cc2[nH]c(=S)nc(Nc3ccc(NC(C)=O)cc3)c2cc1OC` gave Mcl1 Bid PPI -79, MCL1-BIM inh 24, Mcl1 Noxa PPI 78*, 14-3-3 Bad PPI -10, Bim-Mcl-1 33 and eIF4E-4G inh -2.
Screening COc1ccc(OC)c(NC(=O)Nc2cc(C(=O)O)ccc2C)c1 returned Mcl1 Bid PPI -37, MCL1-BIM inh 8, Mcl1 Noxa PPI 19, 14-3-3 Bad PPI -9, Bim-Mcl-1 -1 and eIF4E-4G inh 3.
CC(=O)c1ccc(C(=O)Nc2nnc(-c3ccc(Cl)cc3)o2)cc1 was read as Mcl1 Bid PPI -59, MCL1-BIM inh 6, Mcl1 Noxa PPI -67, 14-3-3 Bad PPI -12 and eIF4E-4G inh -15.
Screening O=C(Nc1ccc2c(c1)nc1n2CCN(C2CCCCC2)C1)c1ccco1 returned Mcl1 Bid PPI -55, Mcl1 Noxa PPI 84*, 14-3-3 Bad PPI 24 and eIF4E-4G inh 0.
S=c1[nH]nc(-c2c[nH]c3ccccc23)o1 was read as MCL1-BIM inh -11.
Screening Cc1csc(NC(=O)c2cc(C)nc3ccccc23)n1 returned Mcl1 Bid PPI -2, MCL1-BIM inh -4, Mcl1 Noxa PPI 24, 14-3-3 Bad PPI 2, Bim-Mcl-1 0 and eIF4E-4G inh -4.
`O=C(COC(=O)c1ccccc1Br)NCCC1=CCCCC1` gave Mcl1 Bid PPI -25, MCL1-BIM inh 8, Mcl1 Noxa PPI 18, 14-3-3 Bad PPI 2, Bim-Mcl-1 1 and eIF4E-4G inh 4.
O=C1/C(=C/Nc2ccc3c(c2)OCO3)CCc2ccccc21 was read as Mcl1 Bid PPI -106, MCL1-BIM inh -38, Mcl1 Noxa PPI 18, 14-3-3 Bad PPI -3, Bim-Mcl-1 0 and eIF4E-4G inh 3.
C=CCOC(=O)C(=O)/C=C/c1c(C)n(C)n(-c2ccccc2)c1=O was read as Mcl1 Bid PPI -9, MCL1-BIM inh 5, Mcl1 Noxa PPI -11, 14-3-3 Bad PPI -2, Bim-Mcl-1 0 and eIF4E-4G inh -4.
For Cc1ccc(-c2cc(C(=O)OCn3nnc4ccccc4c3=O)c3ccccc3n2)cc1 the results were Mcl1 Bid PPI -4, MCL1-BIM inh 1, Mcl1 Noxa PPI -16, 14-3-3 Bad PPI -7, Bim-Mcl-1 -2 and eIF4E-4G inh 3.
Screening Cc1cc(C(=O)CSc2nc3ccc(Cl)cc3[nH]2)c(C)n1Cc1ccco1 returned MCL1-BIM inh -5.
`O=C(N/N=C\c1ccc(F)cc1)c1csnn1` gave Mcl1 Bid PPI -28, MCL1-BIM inh 9, Mcl1 Noxa PPI -9, 14-3-3 Bad PPI 89*, Bim-Mcl-1 4 and eIF4E-4G inh 11.
For CCS(=O)(=O)N1CCN(C(C)CCc2ccccc2)CC1 (configuration not stated) the results were Mcl1 Bid PPI 77*, MCL1-BIM inh 4, Mcl1 Noxa PPI 91*, 14-3-3 Bad PPI 70*, Bim-Mcl-1 1 and eIF4E-4G inh 15.
CCCCNC(=O)Nc1nnc(-c2ccc(OCC)cc2)o1 was read as Mcl1 Bid PPI -4, MCL1-BIM inh 5, Mcl1 Noxa PPI 6, 14-3-3 Bad PPI 2, Bim-Mcl-1 0 and eIF4E-4G inh -7.
For O=C(Nc1ccc2[nH]c3c(c2c1)CCCC3)c1ccco1 the results were Mcl1 Bid PPI -16, MCL1-BIM inh 40*, Mcl1 Noxa PPI 11, 14-3-3 Bad PPI 0, Bim-Mcl-1 0 and eIF4E-4G inh -12.
COc1ccccc1/C=C/C=N\N1CCN(Cc2ccccc2Cl)CC1 was read as Mcl1 Bid PPI -8, MCL1-BIM inh -1, Mcl1 Noxa PPI 26, 14-3-3 Bad PPI -5, Bim-Mcl-1 0 and eIF4E-4G inh -5.
`CCOC(=O)CC(=O)CSc1nc2ccc(OC)cc2cc1C` gave Mcl1 Bid PPI -15, MCL1-BIM inh 47*, Mcl1 Noxa PPI 12, 14-3-3 Bad PPI -1, Bim-Mcl-1 0 and eIF4E-4G inh -3.
Screening CCN1CCN(CCCNC(=O)c2ccc(NC(=O)C3=C(C)OCCS3)cc2)CC1 returned MCL1-BIM inh 2.

Compound activity from PubChem BioAssay.
